Test results from PubChem BioAssay (Tox21).
“And” between values parts separate entries of the source, which are not always exact repeats. Equal entries are not always repeated. Inconclusive results are not listed. Entries that show only a call come without a potency. The source made the active and inactive calls. The call rests on the fitted dose curve; in most records, active means well fitted cell-killing curve with a large enough effect in the repeat runs; inconclusive means weak or mixed curves; inactive means no such curve, though single readings can be large or run the other way.

Assay: qHTS assay to identify small molecule antagonists of the androgen receptor (AR) signaling pathway - cell viability counter screen (AID 743033; further: nearly all actives have a fitted effect of over 45% in size)
Settings: AR-bla HEK293 viability, CellTiter-Glo luminescence, 16 h; series mostly up to 58.5 µM
Source text: National Center for Advancing Translational Sciences [NCATS]
NIH Chemical Genomics Center [NCGC]
U.S. Environmental Protection Agency [EPA]
National Institutes of Environmental Health Sciences [NIEHS]
National Toxicology Program [NTP]
U.S. Food and Drug Administration [FDA]
Androgen receptor (AR), a nuclear hormone receptor, plays a critical role in AR-dependent prostate cancer and other androgen related diseases. Endocrine disrupting chemicals (EDCs) and their interactions with steroid hormone receptors like AR may cause disruption of normal endocrine function as well as interfere with metabolic homeostasis, reproduction, developmental and behavioral functions. To identify the compounds that inhibit AR signaling, GeneBLAzer AR-UAS-bla-GripTite cell line (Invitrogen, Carlsbad, CA, USA) containing a beta-lactamase reporter gene under control of an Upstream Activator Sequence (UAS) stably integrated into HEK293 cells was used to screen the Tox21 10K compound library. The cytotoxicity of the Tox21 compound library against the AR-bla cell line was tested in parallel by measuring the cell viability using CellTiter-Glo assay in the same wells.
Tox21 Assay Protocol Summary:
AR-bla cells were dispensed at 2,000 cells/5 uL of assay medium per well into black wall/clear-bottom 1536-well plates using a Multidrop Combi (ThermoFisher Scientific, Waltham, MA) dispenser. After the assay plates were incubated at a 37C and 5% CO2 for 4 hr, 23 nL of compounds dissolved in DMSO, positive controls or DMSO only was transferred to the assay plate by a Pintool station (Kalypsys, San Diego, CA), followed by addition of 1 uL of agonist (R1881) in culture medium using a Bioraptr Flying Reagent Dispenser (FRD) workstation (Beckman Coulter, Indianapolis, IN, USA). The plates were incubated at a 37C and 5% CO2 for 16 h. After 1 uL of LiveBLAzerTM B/G FRET substrate was added using a Bioraptr FRD, the plates were incubated at room temperature for 2 h and fluorescence intensity was measured by an Envision plate reader (PerkinElmer, Shelton, CT). For cell viability readout that measures cytotoxicity, 4 ul/well of CellTiter-Glo reagent was added into the assay plates using a Bioraptr FRD. After 30 min incubation at room temperature, the luminescence intensity in the plates was measured using a ViewLux (PerkinElmer) plate reader.
Potency means the concentration at half of the fitted maximal effect.

Row | Compound | Potency
1 | COC([CH2][Hg])CNC(=O)c1ccccc1OCC(=O)O (stereo not given) | inactive
2 | O=c1ccc2cc(O[C@@H]3O[C@H](CO)[C@@H](O)[C@H](O)[C@H]3O)c(O)cc2o1 | inactive
3 | c1csc(C2(N3CCCCC3)CCCCC2)c1 | inactive
4 | O=C1CCCCC1CN1CCCCC1 (stereo not given) | inactive
5 | COc1ccc(OC)c(C[C@H](C)N)c1 | inactive
6 | CCCCCCCCCC(=O)O[C@H]1CC[C@H]2[C@@H]3CCC4=CC(=O)CC[C@]4(C)[C@H]3CC[C@]12C | inactive
7 | CCCCCN(C)CCC(O)(P(=O)(O)O)P(=O)(O)O | inactive
8 | Clc1ccccc1-c1ccccc1Cl | inactive
9 | CN1CSC(=S)N(C)C1 | 5.47 µM (active) and 3.46 µM (active)
10 | C[C@@H](Cc1ccccc1)N(C)C | inactive
11 | OC[C@@H](O)[C@H]1O[C@@H]2O[C@@H](C(Cl)(Cl)Cl)O[C@@H]2[C@H]1O | inactive
12 | C[C@@H]([C@H](O)c1ccccc1)N(C)C | inactive
13 | O=C1CN=C(c2ccccc2)c2cc(Cl)ccc2N1 | inactive
14 | O=C(O)/C=C/C(=O)O | inactive
15 | C[C@]12CC[C@H](O)C[C@H]1CC[C@@H]1[C@@H]2CC[C@]2(C)[C@@H](c3ccc(=O)oc3)C[C@H]3O[C@]132 | 1.34 µM (active)
16 | [2H]C([2H])([2H])[C@H](N)Cc1ccccc1 | inactive
17 | CC(=O)[C@@]1(O)CC[C@H]2[C@@H]3CCC4=CC(=O)CC[C@]4(C)C3(F)[C@@H](O)C[C@@]21C (stereo not given in full) | inactive
18 | O=P1(N(CCCl)CCCl)NC(OO)CCO1 (stereo not given) | inactive
19 | COc1ccc2c3c1O[C@H]1[C@@H](O)C=C[C@H]4[C@@H](C2)NCC[C@@]341 | inactive
20 | CCC(C)(S(=O)(=O)CC)S(=O)(=O)CC | inactive

Row | Compound | Potency
21 | CC(Cc1ccccc1)NC=O (stereo not given) | inactive
22 | OCC(c1ccc(Cl)cc1)c1ccc(Cl)cc1 | 43.6 µM (active)
23 | c1ccc(C2(N3CCCC3)CCCCC2)cc1 | inactive
24 | O=[N+]([O-])c1cc(I)c(O)c(I)c1 | inactive
25 | C=CCC1([C@@H](C)CCC)C(=O)NC(=O)NC1=O | inactive
26 | CN1C(=O)CC(=O)N(c2ccccc2)c2cc(Cl)ccc21 | inactive
27 | CN1c2ccccc2C(NCCCCCCC(=O)O)c2ccc(Cl)cc2S1(=O)=O (stereo not given) | inactive
28 | Cc1ccccc1-n1c(C)nc2ccccc2c1=O | inactive
29 | CN(C)[C@H](Cc1ccccc1)c1ccccc1 | inactive
30 | CC(=O)OCC(=O)[C@H]1CC[C@H]2[C@@H]3CC[C@H]4C[C@H](O)CC[C@]4(C)[C@H]3C(=O)C[C@]12C | inactive
31 | CNC(=O)Oc1ccccc1C(=O)Nc1ccccc1 | inactive
32 | CCC1(c2ccccc2)C(=O)NC(=O)N(C(=O)c2ccccc2)C1=O (stereo not given) | inactive
33 | CCC/C=C/C=C/C(=O)O[C@H]1/C(=C/C(=O)OC)C[C@H]2C[C@H]([C@@H](C)O)OC(=O)C[C@H](O)C[C@@H]3C[C@H](OC(C)=O)C(C)(C)[C@](O)(C[C@@H]4C/C(=C/C(=O)OC)C[C@H](/C=C/C(C)(C)[C@]1(O)O2)O4)O3 | inactive
34 | CNC(C)Cc1ccccc1 (stereo not given) | inactive
35 | CCCC(=O)OC(C(Cl)(Cl)Cl)P(=O)(OC)OC (stereo not given) | inactive
36 | CC(=O)OC1CN2CCC1CC2 (stereo not given) | inactive
37 | C[C@@H](CO)NC(=O)[C@@H]1C=C2c3cccc4[nH]cc(c34)C[C@H]2N(C)C1 | inactive
38 | Cc1nnc2n1-c1ccc(Cl)cc1C(c1ccccc1Cl)=NC2 | inactive
39 | CN(C)CCCCCCN(C)C (tested in a mixture with another compound) | inactive
40 | CCOc1ccc2c3c1O[C@H]1[C@@H](O)C=C[C@H]4[C@@H](C2)N(C)CC[C@@]341 | inactive
